Only some compounds are listed: those with a hit (about 4% of all), similar ones and a draw of the others.
GDH-TPI counter-1 = GDH-TPI coupling enzyme inhibitors, primary screen, artefact control for M. tuberculosis FBA inhibitor project, biochemical, absorbance, full deck; inhibition, % at 4.8 µM; GDH-TPI coupled enzyme counterscreen, NADH absorbance; 360,000 tested, 1.2% active;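 note: 0% = DMSO wells and 100% = wells lacking the enzyme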
MazF activator = activators of E. coli MazEF toxin-antitoxin RNase, primary screen, biochemical, fluorescence, uHTS | FAM/BHQ RNA-DNA oligo cleavage fluorescence, 5 h | Endoribonuclease toxin MazF (Escherichia coli (strain K12)), P0AE70 | 350,000 tested, 0.32% active | activation, % at 20 µM; in the data active = activation above about 50%
Target sequence (P0AE70 whole entry, looked up): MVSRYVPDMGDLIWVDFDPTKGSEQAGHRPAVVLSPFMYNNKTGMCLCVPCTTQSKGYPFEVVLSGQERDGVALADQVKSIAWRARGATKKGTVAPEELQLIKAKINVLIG
CCHFV vOTU inh = CCHFV vOTU protease inhibitors, primary screen, biochemical, Pep-AMC substrate, fluorescence | 370,000 tested, 0.55% active | AID 651958, 2012 | Crimean-Congo hemorrhagic fever virus L polyprotein viral ovarian tumor (vOTU) protease … | inhibition, % at 11.5 µM; note: 0% = vehicle wells with enzyme and 100% = no enzyme wells
Mtb FBA inh = Mtb FBA enzyme inhibitors, primary screen, biochemical, fluorescence, strain H37Rv; Fructose-bisphosphate aldolase (Mycobacterium tuberculosis (strain ATCC 25618 / H37Rv)), …; purified M. tuberculosis FBA, fluorescence read-out; inhibition, % at 1 µM; 360,000 tested, 2.3% active; AID 588726, 2011; in the data active = inhibition above about 27%;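 note: 0% = vehicle and 100% = reference inhibitor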
Target sequence (P9WQA3 whole entry, looked up): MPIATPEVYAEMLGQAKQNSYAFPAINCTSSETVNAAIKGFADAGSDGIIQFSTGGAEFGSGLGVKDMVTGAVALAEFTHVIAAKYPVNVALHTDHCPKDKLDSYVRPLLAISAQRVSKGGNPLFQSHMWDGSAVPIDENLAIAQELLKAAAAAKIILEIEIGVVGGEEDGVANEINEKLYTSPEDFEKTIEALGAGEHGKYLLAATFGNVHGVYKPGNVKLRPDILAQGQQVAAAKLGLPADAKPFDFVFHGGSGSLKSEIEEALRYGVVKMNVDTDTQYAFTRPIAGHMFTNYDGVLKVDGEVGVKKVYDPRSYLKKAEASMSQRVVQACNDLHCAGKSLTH
Mtb betalactam = beta-lactam sensitization of Mtb H37Rv, H37Rv; 330,000 tested, 0.27% active; M. tuberculosis H37Rv growth with meropenem, percent inhibition; AID 434955, 2010; inhibition, % at 25 µM; call rule not given here;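 note: growth measured after seven days incubation then overnight dye step; 0% = bacteria only wells and 100% = bacteria with antibiotic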
Mtb FBA inh conf = M. tuberculosis aldolase blockers, biochemical, fluorescence, strain H37Rv, confirmation | 5,600 tested, 78% active | purified M. tuberculosis FBA, fluorescence read-out | inhibition, % at 1 µM | shares compounds with Mtb FBA inh; in the data active = inhibition above about 27%;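 note: 0% = vehicle wells and 100% = reference inhibitor wells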
GDH-TPI counter-2 = GDH-TPI coupling enzyme inhibitors, artefact control for M. tuberculosis FBA inhibitor project, biochemical, fluorescence, high throughput; shares compounds with Mtb FBA inh; GDH-TPI coupled enzyme counterscreen; inhibition, % at 1 µM; 5,600 tested, 81% active; AID 652141, 2013; in the data active = inhibition above about 10%
GDH-TPI DR = GDH-TPI coupling enzyme inhibitors, dose response, artefact control for M. tuberculosis FBA inhibitor project, biochemical, fluorescence, IC50 | 170 tested, 79% active | AID 652145, 2013 | shares compounds with Mtb FBA inh | GDH-TPI coupled enzyme assay, artifact counterscreen | IC50, µM; call rule not given here
* = called active by the depositor; . = no result given; + = active, no number. Cut-off read from the data, not from the text of the source, unless noted: active = inhibition above about 30%; inactive = the rest.

SMILES | GDH-TPI counter-1 | MazF activator | CCHFV vOTU inh | Mtb FBA inh | Mtb betalactam | Mtb FBA inh conf | GDH-TPI counter-2 | others
Cc1c(C)c2ccc(OCC(=O)NCc3ccccn3)cc2oc1=O | 2 | 14 | -37 | 81* | -1 | + | +
COCCCN1C(=O)[C@H](CC(=O)NCc2cccc3ccccc23)[C@]2(C(=O)OC)CCCCC=C12 | . | . | 6 | . | . | . | .
COc1ccc2oc(=N)c(-c3nnc4n3CCCCC4)cc2c1 | 5 | 7 | -54 | 32* | -3 | 17 | 9 | GDH-TPI DR=>10
O=C(c1cccnc1)N1CCC(Oc2ccc(C(=O)N3CCCC(O)C3)cc2)CC1 (stereo not given) | 3 | -2 | 1 | 28* | 4 | 58* | 30*
C[C@H](O)[C@@H]1C(=O)N2CCc3c([nH]c4cccc(-c5ccccc5)c34)[C@@H]2C[C@@H]1N(C)C(=O)c1ccccc1 | . | . | 5 | . | . | . | .
C[C@@H]1CC(=O)NN=C1c1ccc(NN=C(C#N)C#N)cc1 | . | . | 8 | . | . | . | .
COc1ccc(C2NC(=O)NC3=C2C(=O)CCC3)cc1 (stereo not given) | -2 | 6 | -8 | 0 | 0 | . | .
Cn1c(=O)c2[nH]c(C3CCCC3)nc2n(C)c1=O | 0 | -4 | 2 | 2 | 1 | . | .
Cc1cccc(-c2nnc(-c3ccc(N)cc3)o2)c1 | 28 | 3 | -3 | 16 | -1 | . | .
CCCCN1CCS(=O)(=O)N(Cc2cn(Cc3ccc(C)cc3)nn2)C(C(=O)OC)C1 (stereo not given) | . | . | 1 | . | . | . | .
Cc1cc(NC(=O)COc2ccc3ccccc3c2)no1 | -3 | 28 | 14 | 2 | 5 | . | .
CCC(C)NC(=O)CNc1nnnn1-c1ccccc1 (stereo not given) | . | . | -3 | . | . | . | .
Cc1ccc(C)c2nc(N3CCCC3)c(C#N)cc12 | 7 | 1 | -7 | 33* | 97 | 173* | 146*
CCC(=O)NC(c1ccco1)c1cc(Cl)c2ccccc2c1O (stereo not given) | 12 | 3 | -10 | 30* | 2 | 79* | 56*
CC(/C=C/c1ccccc1)=N\NC(=O)c1ccncc1 | 18 | 1 | 6 | -1 | 99 | . | .
COc1c(C)oc2cc(O)ccc2c1=O | 11 | 9 | -74 | 87* | -12 | 58* | 40*
CCOC(=O)[C@H](CCc1ccccc1)N[C@@H](C)C(=O)N1Cc2cc(OC)c(OC)cc2C[C@H]1C(=O)O | . | . | 3 | . | . | . | .
COc1ccc(NC(=O)NC(C)(C(F)(F)F)C(F)(F)F)cc1 | 8 | -1 | 1 | -3 | 75 | . | .
Cc1cccn2c(NCc3ccc4c(c3)OCO4)c(-c3ccc(O)cc3)nc12 | 3 | 14 | -48 | 53* | 4 | 182* | 112*
COc1ccc(-c2nc3ccc(C(=O)NCCCN4CCOCC4)cc3nc2-c2ccc(OC)cc2)cc1 | -7 | -6 | 1 | 5 | 2 | . | .
C#CCSc1nc(-c2cccs2)ccc1C#N | 26 | 15 | -1 | 36* | -4 | 51* | 46*
COc1ccc(S[C@]2(C(=O)N(C)C)CC(=O)N(S(=O)(=O)c3ccc(F)cc3)[C@@H]2c2ccc(OC)cc2)cc1 | . | . | 6 | . | . | . | .
COc1ccccc1-n1c(=O)[nH]c2c(C(N)=O)nc(C3CCCCC3)nc21 | 18 | 9 | -3 | 27* | -2 | + | +
Cc1cc(C)cc(OC(C)C(=O)NCCCn2ccnc2)c1 (stereo not given) | -5 | 8 | -18 | 1 | -5 | . | .
Cc1ccc(-n2[nH]c(C)c(C=Nc3ccc4[nH]c(=O)[nH]c4c3)c2=O)cc1 | 22 | 7 | 3 | -2 | 5 | . | .
SMILES | GDH-TPI counter-1 | MazF activator | CCHFV vOTU inh | Mtb FBA inh | Mtb betalactam | Mtb FBA inh conf | GDH-TPI counter-2 | others
CCOc1ccc2[nH]c3c(NCCC(C)C)ncnc3c2c1 | 0 | 1 | -44 | 49* | 0 | 6 | -6
CNc1cncc(-c2cc(C)c(O)c(C)c2)n1 | 15 | . | -1 | 20 | . | . | .
CN1CCc2c1nc1ccccc1c2N (tested in a mixture with another compound) | 9 | 5 | -49 | 29* | 4 | 96* | 83*
Cc1nn(-c2ccccc2)c(N)c1N=Nc1cccnc1 | 23 | 5 | 24 | -2 | 16 | . | .
CC1C(c2ccccc2)=Nn2c(=O)n(-c3ccccc3)c(=O)n21 (stereo not given) | 1 | 18 | -20 | 103* | . | + | +
NS(=O)(=O)c1ccc(N/C=C\C(=O)c2cccc3ccccc23)cc1 | 27 | 10 | 3 | 1 | 8 | . | .
COc1cc(F)cc(-c2ccc3c(c2)c(-c2cccs2)c(-c2cc(OC)cc(OC)c2)n3C)c1 | 22 | -7 | 4 | 2 | 2 | . | .
CC(=O)Nc1ccc(S(=O)(=O)c2c(N)n(CCN3CCOCC3)c3nc4ccccc4nc23)cc1 | 26 | 9 | -26 | 60* | -17 | 170* | 129*
Cc1nn(-c2ccccc2)nc1C(N)=O | -7 | 5 | 1 | 13 | -6 | . | .
N#C/C(=C1\CCCN1)c1ccc2ccccc2n1 | 6 | -1 | -5 | 0 | -2 | . | .
Cc1c(Cc2ccccc2)c(=O)oc2cc(OCC(=O)NCC3CCC(C(=O)O)CC3)ccc12 (stereo not given) | 34* | 6 | -32 | 104* | -4 | 4 | -4
CCOc1ccc2oc(C(=O)OCC(=O)NC3CC3)c(C)c2c1 | 3 | 5 | -24 | 40* | -7 | 62* | 47*
O=C(CCS(=O)(=O)c1cc2c(cc1Cl)NC(=O)CO2)NCc1ccc(F)cc1 | -4 | 2 | -4 | 2 | -9 | . | .
O=C1c2ccccc2C2Cc3nnccc3CN12 (stereo not given) | . | . | 2 | . | . | . | .
N#Cc1cc2cc3c(cc2nc1NCCNC(=S)NCCCN1CCOCC1)OCO3 | -3 | 11 | -40 | 69* | -5 | 133* | 111*
CCCCNc1c(-c2ccc(OC)c(SC(C)CC)c2)nc2cc(C)ccn12 (stereo not given) | 4 | -1 | 7 | 31* | 97 | 93* | 91*
CCOC(=O)c1c(-c2ccccc2)oc2ccc(OCC(O)CN(C)C)cc12 (stereo not given) | 6 | 28 | -48 | 48* | 36 | 44* | 32*
COc1ccc(Cc2[nH]n3c(=O)cc(C)nc3c2-c2ccccc2)cc1 | 0 | 12 | -5 | 27* | -5 | 157* | 147*
CCOC(=O)Nc1nnc(Cc2ccc(Cl)c(Cl)c2)s1 | -4 | -9 | -1 | 103* | 1 | 63* | 47*

Assay outcomes: PubChem, several laboratories
